A selection: hits, their analogues and other compounds. The true share with any hit is near 2.9%.
HEK293 viab: GF-AFC viability counterscreen for inhibitors of alpha-synuclein gene (SNCA) expression | Potency, µM (titrated, usually from 57.1 µM), without a hit: top-dose activity change, negative = cytotoxicity, usual class: cytotoxic | HEK-293-SNCA-luc viability, GF-AFC fluorescence, 24 h | AID 1671193, 2021 | actives 0.12% (n = 150,000);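 note: potency is the fitted concentration of half-maximal effect; 0% = DMSO-treated cells and -100% = medium-only wells without cells; nearly all actives have a fitted effect of over 30% in size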
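Cytotoxicity counterscreen: after 24 h compound treatment of genome-edited SNCA-luciferase HEK-293 cells, live-cell protease substrate GF-AFC read by fluorescence after 30 min; activity scaled between DMSO (0%) and medium-only (-100%), curves Hill-fitted.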
IP6K1 inhibitor: Primary qHTS assay for small molecule inhibitors of Inositol hexaphosphate kinase 1 (IP6K1). Inositol hexakisphosphate kinase 1 (Homo sapiens), Q92551. IP6K1 kinase, ADP-Glo luminescence, 2 h; hits give low values. activity change, % (series mostly up to about 58 µM). actives 0.81% (n = 140,000). AID 1645851, 2021; in the data active = activity change below about -25%; note: % is set by controls: 0 for no effect and ±100 for the full control effect
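ADP-Glo luminescence measures ADP made by human IP6K1 during a 2 h RT reaction with ATP/IP6 (mix at 1.3 mM/130 uM); top library doses 57.5 and 19.1 uM final.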
KDM5B inhibitor: Primary screen for KDM5B Histone Demethylases FDH-coupled qHTS; KDM5B demethylase, FDH-coupled NADH fluorescence (FDH is formaldehyde dehydrogenase); AID 1347165, 2019; Potency, µM (titrated, usually from 57.7 µM), usual class: inhibitors; Lysine-specific demethylase 5B (Homo sapiens), Q9UGL1; actives 2.6% (n = 220,000); note: potency is the fitted concentration of half-maximal effect; 0% is about no effect; nearly all actives have a fitted effect of over 70% in size
Target sequence (Q9UGL1 whole entry, looked up): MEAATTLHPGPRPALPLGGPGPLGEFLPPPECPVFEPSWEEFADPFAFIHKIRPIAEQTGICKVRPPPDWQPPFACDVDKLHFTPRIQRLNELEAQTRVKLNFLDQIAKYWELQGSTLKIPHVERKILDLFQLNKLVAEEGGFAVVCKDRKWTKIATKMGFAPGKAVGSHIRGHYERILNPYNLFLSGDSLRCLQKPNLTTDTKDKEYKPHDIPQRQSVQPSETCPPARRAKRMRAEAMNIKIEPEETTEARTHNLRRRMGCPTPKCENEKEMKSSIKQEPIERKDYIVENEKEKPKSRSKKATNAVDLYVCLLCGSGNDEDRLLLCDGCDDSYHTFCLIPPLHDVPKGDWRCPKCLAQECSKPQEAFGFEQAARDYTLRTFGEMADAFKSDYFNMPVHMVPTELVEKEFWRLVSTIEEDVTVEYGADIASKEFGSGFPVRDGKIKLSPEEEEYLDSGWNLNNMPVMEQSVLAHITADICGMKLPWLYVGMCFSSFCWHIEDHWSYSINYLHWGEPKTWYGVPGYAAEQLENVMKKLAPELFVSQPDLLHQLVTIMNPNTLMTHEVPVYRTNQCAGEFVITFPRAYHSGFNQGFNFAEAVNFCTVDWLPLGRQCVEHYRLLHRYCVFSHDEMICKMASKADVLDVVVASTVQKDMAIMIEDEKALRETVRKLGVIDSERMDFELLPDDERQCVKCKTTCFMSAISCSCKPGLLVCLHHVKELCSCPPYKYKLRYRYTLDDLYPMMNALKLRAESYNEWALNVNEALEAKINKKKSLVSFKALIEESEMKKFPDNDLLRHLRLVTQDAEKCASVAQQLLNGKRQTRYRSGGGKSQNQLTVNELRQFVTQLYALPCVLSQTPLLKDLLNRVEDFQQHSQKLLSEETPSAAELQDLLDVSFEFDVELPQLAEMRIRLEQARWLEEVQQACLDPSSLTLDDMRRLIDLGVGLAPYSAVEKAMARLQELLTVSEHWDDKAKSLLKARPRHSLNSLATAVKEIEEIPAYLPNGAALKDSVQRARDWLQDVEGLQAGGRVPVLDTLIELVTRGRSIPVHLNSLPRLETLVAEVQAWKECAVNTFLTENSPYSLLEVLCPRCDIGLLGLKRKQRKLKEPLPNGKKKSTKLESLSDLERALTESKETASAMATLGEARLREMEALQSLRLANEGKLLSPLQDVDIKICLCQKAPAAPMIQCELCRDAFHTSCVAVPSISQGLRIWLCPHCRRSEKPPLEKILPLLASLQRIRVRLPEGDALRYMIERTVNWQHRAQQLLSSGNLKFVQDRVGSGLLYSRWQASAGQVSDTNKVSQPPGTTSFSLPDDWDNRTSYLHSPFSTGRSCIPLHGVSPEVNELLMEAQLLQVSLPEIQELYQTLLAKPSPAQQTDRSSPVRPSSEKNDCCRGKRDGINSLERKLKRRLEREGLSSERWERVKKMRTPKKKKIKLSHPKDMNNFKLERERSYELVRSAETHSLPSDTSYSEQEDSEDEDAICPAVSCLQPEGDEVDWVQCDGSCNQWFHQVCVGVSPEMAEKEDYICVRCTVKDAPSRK
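Here, H3K4me3 peptide (12.5 µM in substrate mix) is demethylated by KDM5BΔAP, 200 nM final, after 10 min compound exposure. Formaldehyde product is coupled through FDH (0.25 U/mL in mix) to NADH fluorescence; 30-min ΔRFU feeds dose-response curves.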
SNCA expr inhib: Primary qHTS assay for inhibitors of alpha-synuclein gene (SNCA) expression; HEK-293 SNCA-luciferase knock-in, luminescence, 24 h; Potency, µM (highest dose often 57.2 µM), without a hit: at the top dose activity change, negative = inhibition, most hits filed as inhibitors; actives 0.17% (n = 140,000); AID 1671194, 2021;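 note: potency is the fitted concentration of half-maximal effect; plate controls were DMSO cells for no effect and cell-free wells for full effect; nearly all actives have a fitted effect of over 45% in size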
* hit, by the source's call; i = inactive; ? = inconclusive; / = no result given; [ ] = another dose, or the depositor's remark. Unless noted, calls come from the whole dose curve; as a rule, active = well fitted curve in the direction sought with a large enough effect; inconclusive = small, poorly fitted or top-dose-only effect, or another doubt; inactive = no such curve, though single readings can be large; an effect the other way counts as inactive or inconclusive.

SMILES	HEK293 viab	IP6K1 inhibitor	KDM5B inhibitor	SNCA expr inhib
O[C@@H]1CCN(c2nccc(C3(c4ccccc4Cl)CCNCC3)n2)C1	-14.2%	16.3	28.2µM*	12.2%
Cc1noc(-c2cccs2)c1C(=O)NCCC(c1ccccc1)c1ccccc1	-2.4%	-19.7	35.5µM*	-20.9%
Cc1nonc1C1CCCN1c1ccc(-c2nc(COc3ccccc3)no2)cn1 (centres undefined)	-7.2%	-11.0	28.2µM*	12.6%
CCCc1noc(-c2cccn3c(CNC(=O)c4ccco4)nnc23)n1	-13.4%	-3.3	25.1µM*	-5.4%
COc1ccc(-n2cc(CN3CCC(CO)CC3)c(-c3cccc(F)c3)n2)cc1	-4.4%	18.1	?	1.2%
O=C1NC2(CCN(Cc3ccccc3)C2)COc2ccccc21 (centres undefined)	9.1%[87.6 µM]	4.6	39.8µM*	-5.4%[87.6 µM]
COc1ccc([S+](=O)([O-])c2nnn3c2nc(N2CCOCC2)c2ccccc23)cc1	10.3%	4.5	79.4µM*	41.3%
COCCNC(=O)c1cnc2c(c1)N(Cc1ccccc1C(F)(F)F)CCC2	2.3%[87.6 µM]	0.2	35.5µM*	-5.9%[87.6 µM]
COc1nccnc1NC1CCN(C(=O)NC2CCCCC2)CC1	-7.4%	-1.4	31.6µM*	17.5%
CC(C)c1ccc(-c2nc(C(N)=O)c3c(n2)n(-c2ccc4c(c2)OCO4)c(=O)n3C)cc1	6.6%	-1.0	i	23.4%
Cc1ccc(-c2cc3c(=O)n(CCNC(=O)c4cc(F)ccc4F)ccn3n2)cc1C	0.8%	-10.2	?	87.2%
COc1ccc(CN2Cc3[nH]cnc3C[C@H]2C(=O)NC2CCCCC2)c2ccccc12	-27.4%[87.6 µM]	15.2	35.5µM*	-1.2%[87.6 µM]
COC(=O)CNC(=O)c1cc(-c2ccc(Cl)cc2Cl)c2nncn2n1	-3.6%	6.4	44.7µM*	-8.0%
CCc1ccc(CNC(=O)C2CCN(c3cc(C(F)(F)F)ncn3)CC2)cc1	6.1%	9.2	28.2µM*	-8.4%
Cn1c(C(=O)NCc2ccoc2)nc2nc(-c3ccccc3)c(Cl)cc21	2.2%[87.6 µM]	-3.0	35.5µM*	7.1%[87.6 µM]
Cc1cn2nc(-c3nc(C4CCCN(C(=O)Cc5ccsc5)C4)no3)cc2c(=O)[nH]1 (centres undefined)	-4.2%	4.6	i	0.1%
O=C(NCCc1ccccc1F)c1ccc2nccn2c1	-7.3%[87.6 µM]	-2.5	/	27.7%[87.6 µM]
O=C(NCc1ccco1)c1ccc2c(c1)CC(=O)N2Cc1cccc(F)c1	4.6%	-13.2	i	27.2%
COCCNC(=O)c1cc(C2CC2)nc2c1c(C1CCNC1)nn2C (centres undefined)	8.5%	12.5	89.1µM*	2.3%
CC(C)C(=O)N1CCC2(CC1)OC(=O)N(Cc1ncccn1)C2(C)c1ccccc1 (centres undefined)	2.4%[87.6 µM]	-5.1	i	-3.0%[87.6 µM]
COc1ccc(Cc2nc3nccc(-c4cccs4)n3n2)cc1	1.2%	4.4	i	61.4%
CC1=C[C@@H](CNC(=O)COc2ccccc2)[C@H](C(C)C)C[C@H]1CC(=O)N1CCN(C)CC1	-8.4%	-6.1	i	-8.1%
COc1ccc2c(ccn2CC(=O)NCc2ccccc2OC)c1	/	/	i	/
Cc1ccccc1-c1cnc2[nH]cc(CC(=O)Nc3ccccc3)c2c1	?	8.2	35.5µM*	?
COCCNC(=O)c1cc(-c2ccc(OC)cc2)nc2c1c(C1CCCN1)nn2C (centres undefined)	4.5%	-4.6	79.4µM*	-1.3%
SMILES	HEK293 viab	IP6K1 inhibitor	KDM5B inhibitor	SNCA expr inhib
COc1cccc(-n2nc(C(=O)O)cc2-c2ccc(C3CCCCC3)c(Cl)c2)c1	-14.6%	-38.2*	/	/
CC(C(=O)NCCc1ccccc1)N1C(=O)COc2ccc(C(=O)COc3cccc(Cl)c3)cc21 (centres undefined)	?	16.8	i	?
Cc1ccc(-c2ccc3nnc(CNC(=O)c4cc(C)ccc4C)n3n2)cc1	0.4%	-14.5	?	2.4%
O=C(CSc1n[nH]c(=O)n1C1CC1)c1ccc2c(c1)OCCO2	/	/	i	/
Cc1ccc(-c2ccc3nnc(CNC(=O)c4nccc5ccccc45)n3n2)cc1	-8.9%	-7.5	31.6µM*	16.9%
O=C1CC(c2noc(-c3ccc4c(c3)OCO4)n2)CN1c1ccc(F)cc1 (centres undefined)	?	-7.3	28.2µM*	2.7%
O=C(c1ccc(F)cc1)n1nc(-c2cccnc2)nc1NCc1ccccc1	5.3%	1.6	i	14.4%
COc1ccc(-c2nccn3cc(C(=O)O)nc23)cc1	10.1%	-10.2	28.2µM*	-4.6%
CN1CCOc2c(C(=O)NCc3cnn(C)c3)cc(-c3cccnc3)cc21	-11.9%[87.6 µM]	-7.1	i	-15.4%[87.6 µM]
CS(=O)(=O)N1CCCCC1CCNc1nccc(-c2cccnc2)n1 (centres undefined)	1.3%	-1.1	31.6µM*	-20.1%
CC(C)(CNC(=O)C1CCCC(C(F)(F)F)C1)C(N)=O (centres undefined)	/	/	i	/
N#Cc1ccc(C(=O)NCc2nnc3ccc(-c4ccc(F)cc4)nn23)cc1	?	44.9	28.2µM*	12.4%
CS(=O)(=O)c1cnc(NCc2cn3ccsc3n2)nc1C1CCCNC1 (centres undefined)	1.5%	-20.6	i	0.7%
COc1cccc(OC)c1-c1cccc(C(=O)c2nccn2C)c1	-15.5%	19.8	i	-11.5%
O=C(CN(C(=O)CNC(=O)c1ccco1)c1ccc(F)c(Cl)c1)NC1CCCCC1	/	/	i	/
O=C(NC1CC1)c1ccc2nnc(-c3ccc(Cl)cc3)n2c1	-0.5%	-2.7	50.1µM*	0.8%
COCc1nc2nc(-c3ccccc3)c(-c3ccc(N4CCN(C)CC4)nc3)cc2n1C	0.7%[87.6 µM]	2.9	35.5µM*	-5.8%[87.6 µM]
Cc1coc2c1c(C)cc1oc(=O)c(CC(=O)NCCc3ccc(Cl)cc3)c(C)c12	0.9%	-6.8	i	-4.8%
O=C(NCc1ccc(Cl)nc1)c1cccn2nccc12	0.1%[87.6 µM]	4.9	35.5µM*	?
CN1CCOc2c(C(=O)NCCc3cnc[nH]3)cc(-c3ccccc3)cc21	-13.3%[87.6 µM]	-16.6	31.6µM*	?
Cc1csc(NC(=O)c2ccc3c(c2)OCCN(CCC(F)(F)F)C3)n1	-6.2%[87.6 µM]	2.4	35.5µM*	49.4%[87.6 µM]
Cc1ccc(C(=O)NCc2nnc3cc(-c4nc(C5CC5)no4)ccn23)cc1C	-10.9%	13.4	28.2µM*	?
O=C(CNc1ccc(Br)cc1)N1CCNC1=O	/	/	i	/
Clc1ccc(CN2CCC[C@H]2c2nc(-c3ccc(N4CCOCC4)nc3)no2)cc1	-8.7%[87.6 µM]	24.8	35.5µM*	2.4%[87.6 µM]
CC(=O)c1ccc(NC(=O)Cn2cc(S(=O)(=O)Cc3ccccc3Cl)c3ccccc32)cc1	-4.6%	-6.0	i	-17.0%
Cc1nn2c(c1-c1ccccc1[S+](C)(=O)[O-])N(CCC(C)C)CCC2	?	16.8	22.4µM*	3.16µM*
COc1ccc(CN2Cc3[nH]cnc3C[C@H]2c2nc(-c3ccncc3)no2)cc1	-7.8%[87.6 µM]	8.9	28.2µM*	10.5%[87.6 µM]
Cc1cc(NC(=O)C2CC(=O)N(c3cccc(C)c3C)C2)no1 (centres undefined)	/	/	i	/
CCCNC(=O)CCc1ccnc(N2CCCC2)c1	5.0%	1.6	22.4µM*	15.4%

Screens: PubChem, National Center for Advancing Translational Sciences (NCATS)
